In PubChem BioAssay one finds viability increase data, which are given here for 40 compounds.

Values without a mark were called inactive.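 The calls were made as follows: active = viability increase at or above a cutoff of the median across tested compounds plus 3 SD (cut at about 8.5% in these data, passing the limit was not always enough); inconclusive = some gains above the cutoff, reason not given; inactive = the rest.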

The nature of the assay: doxorubicin toxicity protection in MRP-1 cells – H69AR cells, CellTiter-Glo, duplicate, MRP-1 activator project, pilot screen (AID 807).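 Also: compound pretreatment 18-22 h then 72 h combined with doxorubicin; 0% = doxorubicin alone and 100% = vehicle without doxorubicin.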 The settings on record: H69AR viability with doxorubicin, CellTiter-Glo luminescence; at 10 µM; active compounds read high. (In general: Cellular ATP, detected with luciferase, serves as a proxy for viable cell number.)
Take `Cc1cc2ncn(CC(O)COC3CCCCC3)c2cc1C` (stereo not given): the viability increase was -2.98%. The same measure for `CCOC(=O)c1sc(NC(=O)c2ccco2)nc1-c1ccccc1`: -2.38%; for `COc1ccc(S(=O)(=O)N2CCC(C(=O)Nc3cccc(Cl)c3)CC2)cc1OC`: -3.54%; for `Cc1cccc(N(C)c2cc(C)nc3ncnn23)c1`: -1.19%. The same measure for `CCOC(=O)C1CCCN(C(=O)Cn2sc3nc(C)cc(C)c3c2=O)C1` (stereo not given): -8.04%. The same measure for `CCc1ccc(NC(=O)CSc2nc3c(c(=O)n(C)c(=O)n3C)n2C)cc1`: -1.41%; for `COCCNC(=O)c1ccccc1NC(=O)C1COc2ccccc2O1` (stereo not given): -0.74%. As to `COc1ccc(S(=O)(=O)Cc2ccc(C(=O)N3CCc4ccccc4C3)o2)cc1`, the viability increase was -0.44%. The same measure for `CC1Cc2ccccc2N1C(=O)Cn1cnc2ccccc2c1=O` (stereo not given): 0.12%; for `Brc1cccc(-c2nc(-c3ccncc3)no2)c1`: -3.4%; for `COc1ccc(OC)c(NC(=O)NC2(C(F)(F)F)Oc3ccccc3O2)c1`: -6.83%. Consider `CC(C)c1ccc(NC(=O)c2cccnc2)cc1`, for which the viability increase is 0.68%.

Regarding `Cc1ccc2oc3c(c(=O)c2c1)C(c1cccs1)N(CCCN(C)C)C3=O` (stereo not given), the viability increase is -2.74%. The same measure for `COc1ccc(CC(=O)N2CC3(C)CC2CC(C)(C)C3)cc1OC` (stereo not given): -2.91%. As for `COc1ccc(C2C(C(=O)c3ccco3)=C(O)C(=O)N2Cc2cccnc2)cc1OC` (stereo not given), the viability increase is -3.78%.

Turning to `COc1ccc(OCC(=O)OCCN2C(=O)c3ccccc3C2=O)cc1`, the viability increase was -0.31%. As to `COc1ccc(C2C(C(=O)NCC3CCCO3)c3cc(OC)c(OC)cc3C(=O)N2C)cc1OC` (stereo not given), the viability increase was -1.75%. The same measure for `Cc1ccccc1CSc1nnc(-c2ccco2)n1Cc1ccco1`: -4.14%; for `Cc1nc(CNS(=O)(=O)c2ccccc2F)cs1`: -0.6%. The same measure for `CC1CC(C(O)c2ccccn2)C(=O)C(C(O)c2ccccn2)C1` (stereo not given): -3.28%. The same measure for `CCCC(c1c(C)n(C)n(-c2ccccc2)c1=O)c1c(C)n(C)n(-c2ccccc2)c1=O`: -1.18%; for `CS(=O)(=O)N(Cc1ccc(C(=O)NCc2ccco2)cc1)c1ccccc1`: -3.9%.

As to `CC(C)Cc1cc(C(=O)Nc2cc(Cl)ccc2Cl)no1`, the viability increase was -2.35%. The same measure for `Cc1cc(F)ccc1S(=O)(=O)Nc1c(C)n(C)n(-c2ccccc2)c1=O`: -1.59%; for `Cc1onc(-c2ccccc2)c1C(=O)Nc1cccc(C#N)c1`: -2.52%. Regarding `O=C(c1ccccc1)c1ccc(OC(=O)N2CCOCC2)cc1`, the viability increase is 1.36%. The same measure for `COC(=O)CN1C(=O)CC(C)(C)Sc2ccccc21`: 1.77%; for `Cc1cc(C)cc(N(CC(=O)NCc2ccco2)S(=O)(=O)c2c(C)noc2C)c1`: -4.19%; for `COc1ccc(C)cc1NC(=O)CSc1nnc(-c2ccc(OC)c(OC)c2)n1N`: -1.57%. The same measure for `Cn1c(=O)oc2cc(S(=O)(=O)N3CCCc4ccccc43)ccc21`: -5.94%.

As to `CC(C)(C)NC(=O)c1ccc(NC(=O)C2COc3ccccc3O2)cc1` (stereo not given), the viability increase is -0.73%.

As to `CC1CCCC(C)N1c1nnc(N)s1` (stereo not given), the viability increase was -1.42%.

`COc1ccc(-c2cc(N)n(S(=O)(=O)Cc3ccccc3)n2)c(OC)c1`: the viability increase was 0.27%.

Regarding `CC1CN(c2ncnc3c2cnn3-c2ccc(Cl)cc2)CC(C)O1` (stereo not given), the viability increase was 3.8%.

Turning to `NS(=O)(=O)c1ccc(CCNC(=O)C2CCCN(S(=O)(=O)c3cccnc3)C2)cc1` (stereo not given), the viability increase is -0.63%. On to `O=C(O)c1ccc(NS(=O)(=O)c2cccc3cccnc23)cc1`, for which the viability increase was -0.56%. The same measure for `Cc1ccc(C(=O)Nc2nc3ccccc3n2CCN2CCCC2)cc1`: -5.99%. The same measure for `CC(C)c1nnc(NC(=O)CSc2ncn[nH]2)s1`: -0.74%; for `Cc1cc(C)c(NC(=O)C(C)(C)C)c(Cl)c1`: -0.89%.

`CCOc1ccc(Nc2cc(C)nc3nc(C)nn23)cc1`: the viability increase was -3.11%.
